For the first experiment, the target named is T1, FLI1 (Homo sapiens, UniProt Q01543 1-452).
T1 sequence: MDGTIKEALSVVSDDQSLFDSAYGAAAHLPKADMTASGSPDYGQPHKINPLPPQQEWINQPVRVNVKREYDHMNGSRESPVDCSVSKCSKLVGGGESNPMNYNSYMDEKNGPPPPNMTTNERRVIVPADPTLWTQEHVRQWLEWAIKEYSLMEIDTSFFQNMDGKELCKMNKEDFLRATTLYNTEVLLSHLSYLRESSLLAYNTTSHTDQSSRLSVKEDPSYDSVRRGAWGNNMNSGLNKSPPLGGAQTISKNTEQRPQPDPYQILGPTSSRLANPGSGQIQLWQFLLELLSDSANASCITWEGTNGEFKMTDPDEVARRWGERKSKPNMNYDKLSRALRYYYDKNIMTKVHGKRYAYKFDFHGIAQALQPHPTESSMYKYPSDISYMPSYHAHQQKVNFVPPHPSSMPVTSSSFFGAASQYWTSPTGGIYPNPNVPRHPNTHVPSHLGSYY
Put plainly: DAPPL (digital affinity profiling via proximity ligation, sequencing); 10 mM Tris-HCl pH 7.5, 50 mM NaCl, 1 mM DTT, 4% glycerol, room temperature, 30 min; GST-TFs on glutathione beads, 16-mer random dsDNA library, 0.1% formaldehyde crosslink after washing; high values mean tight binding. The following applies: protein: recombinant; tags: N-terminal GST; dsDNA, one strand shown. The procedure, abridged:
(§1)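 The binding signal reported is, for every hexamer, its read frequency for a factor over its read frequency for the tag-only sample. Reads came from pools of yeast-expressed, GST-fused human transcription factors on glutathione beads, barcoded with DNA and mixed with that sample, which were incubated with 200 nmole of a random double-stranded 16-mer DNA library in Tris/NaCl/DTT/glycerol buffer at room temperature for 30 min. After washing, the pools were crosslinked with 0.1% formaldehyde, proximity-ligated with BsaI/T4 ligase for 1 h at 37 °C, PCR-amplified and sequenced on an Illumina NextSeq500.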
Regarding CACCCT, the binding signal was 1.21 fold enrichment (6-mer frequency, TF over GST control).
The same measure, in the same setting: the value for TGCGGA was 1.35 fold enrichment (6-mer frequency, TF over GST control).
The same measure, in the same setting: to CTCACC belongs 1.26 fold enrichment (6-mer frequency, TF over GST control); to GCCACT, 1.17 fold enrichment (6-mer frequency, TF over GST control).
TGTCAC: the binding signal is 1.15 fold enrichment (6-mer frequency, TF over GST control).
Same read-out and setting: to GCTACA belongs 1.16 fold enrichment (6-mer frequency, TF over GST control); to CCACAT, 1.2 fold enrichment (6-mer frequency, TF over GST control); to CACAAC, 1.24 fold enrichment (6-mer frequency, TF over GST control).
Take GGCCTC: the binding signal is 1.25 fold enrichment (6-mer frequency, TF over GST control).
Same read-out and setting: to GCTACC belongs 1.18 fold enrichment (6-mer frequency, TF over GST control).
Same read-out and setting: the value for ACAACC was 1.25 fold enrichment (6-mer frequency, TF over GST control); that for CAACAT was 1.18 fold enrichment (6-mer frequency, TF over GST control); that for CAAACT was 1.18 fold enrichment (6-mer frequency, TF over GST control).
The same measure, in the same setting: the value for TGCATG was 1.12 fold enrichment (6-mer frequency, TF over GST control); that for GTCCTT was 1.16 fold enrichment (6-mer frequency, TF over GST control); that for GGATGC was 1.11 fold enrichment (6-mer frequency, TF over GST control).
Take AGCGAC: the binding signal was 1.09 fold enrichment (6-mer frequency, TF over GST control).
Still for that read-out and setting: the value for AACCGG was 1.43 fold enrichment (6-mer frequency, TF over GST control); that for ACCTGA was 1.06 fold enrichment (6-mer frequency, TF over GST control).
Still for that read-out and setting: the value for CCCGGC was 1.15 fold enrichment (6-mer frequency, TF over GST control); that for CCGCCG was 1.29 fold enrichment (6-mer frequency, TF over GST control).
As for CGTATC, the binding signal was 1.2 fold enrichment (6-mer frequency, TF over GST control).
Same read-out and setting: to CACACT belongs 1.18 fold enrichment (6-mer frequency, TF over GST control).
Same read-out and setting: to TGGCAG belongs 1.19 fold enrichment (6-mer frequency, TF over GST control); to GTCCTC, 1.15 fold enrichment (6-mer frequency, TF over GST control); to GACTAC, 1.17 fold enrichment (6-mer frequency, TF over GST control).
Same read-out and setting: to CCAACA belongs 1.06 fold enrichment (6-mer frequency, TF over GST control); to GTACAA, 1.05 fold enrichment (6-mer frequency, TF over GST control); to TGCACC, 1.12 fold enrichment (6-mer frequency, TF over GST control).
CCCCCG: the binding signal was 1.21 fold enrichment (6-mer frequency, TF over GST control).
The same measure, in the same setting: the value for CGACAC was 1.18 fold enrichment (6-mer frequency, TF over GST control); that for CTGTCC was 1.34 fold enrichment (6-mer frequency, TF over GST control); that for GCACCC was 1.21 fold enrichment (6-mer frequency, TF over GST control).
With GACATC, the binding signal is 1.36 fold enrichment (6-mer frequency, TF over GST control).
Take CACATA: the binding signal is 1.14 fold enrichment (6-mer frequency, TF over GST control).
Consider CGTACC, for which the binding signal is 1.24 fold enrichment (6-mer frequency, TF over GST control).
The same measure, in the same setting: the value for GCTTGG was 1.19 fold enrichment (6-mer frequency, TF over GST control); that for ACACAC was 1.24 fold enrichment (6-mer frequency, TF over GST control).
Still for that read-out and setting: to TGCGAC belongs 1.2 fold enrichment (6-mer frequency, TF over GST control).
Regarding CCGTCA, the binding signal was 1.24 fold enrichment (6-mer frequency, TF over GST control).

The target of a further experiment is T2, ELK1 (Homo sapiens, UniProt P19419 1-428).
T2 sequence: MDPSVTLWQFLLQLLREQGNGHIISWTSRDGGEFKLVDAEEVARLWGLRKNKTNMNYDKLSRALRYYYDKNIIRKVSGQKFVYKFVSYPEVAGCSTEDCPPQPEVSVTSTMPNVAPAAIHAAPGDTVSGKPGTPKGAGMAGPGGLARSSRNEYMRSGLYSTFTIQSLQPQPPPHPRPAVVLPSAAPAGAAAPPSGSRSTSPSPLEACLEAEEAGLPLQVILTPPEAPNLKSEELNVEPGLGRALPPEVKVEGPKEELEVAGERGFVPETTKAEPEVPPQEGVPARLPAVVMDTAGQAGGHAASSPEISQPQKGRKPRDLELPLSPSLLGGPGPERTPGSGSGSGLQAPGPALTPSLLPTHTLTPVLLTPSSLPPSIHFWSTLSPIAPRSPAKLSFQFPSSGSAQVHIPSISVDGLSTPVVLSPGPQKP
The description is as above. The note with it: protein: recombinant; tags: N-terminal GST; dsDNA, one strand shown. An outline of the steps:
as §1
As for CACCCT, the binding signal is 1.26 fold enrichment (6-mer frequency, TF over GST control).
In the case of TGCGGA, the binding signal was 1.27 fold enrichment (6-mer frequency, TF over GST control).
Still for that read-out and setting: the value for CTCACC was 1.32 fold enrichment (6-mer frequency, TF over GST control); that for GCCACT was 1.2 fold enrichment (6-mer frequency, TF over GST control); that for TGTCAC was 1.11 fold enrichment (6-mer frequency, TF over GST control).
Still for that read-out and setting: to GCTACA belongs 1.07 fold enrichment (6-mer frequency, TF over GST control).
Take CCACAT: the binding signal is 1.3 fold enrichment (6-mer frequency, TF over GST control).
Same read-out and setting: to CACAAC belongs 1.24 fold enrichment (6-mer frequency, TF over GST control); to GGCCTC, 1.2 fold enrichment (6-mer frequency, TF over GST control); to GCTACC, 1.27 fold enrichment (6-mer frequency, TF over GST control).
In the case of ACAACC, the binding signal is 1.28 fold enrichment (6-mer frequency, TF over GST control).
The same measure, in the same setting: to CAACAT belongs 1.21 fold enrichment (6-mer frequency, TF over GST control); to CAAACT, 1.14 fold enrichment (6-mer frequency, TF over GST control); to TGCATG, 1.09 fold enrichment (6-mer frequency, TF over GST control).
On the same count and under the same terms, the value for GTCCTT was 1.2 fold enrichment (6-mer frequency, TF over GST control); that for GGATGC was 1.06 fold enrichment (6-mer frequency, TF over GST control).
Still for that read-out and setting: to AGCGAC belongs 1.15 fold enrichment (6-mer frequency, TF over GST control); to AACCGG, 1.58 fold enrichment (6-mer frequency, TF over GST control); to ACCTGA, 1.12 fold enrichment (6-mer frequency, TF over GST control).
Turning to CCCGGC, the binding signal is 1.25 fold enrichment (6-mer frequency, TF over GST control).
Same read-out and setting: the value for CCGCCG was 1.4 fold enrichment (6-mer frequency, TF over GST control).
Still for that read-out and setting: to CGTATC belongs 1.3 fold enrichment (6-mer frequency, TF over GST control).
Still for that read-out and setting: to CACACT belongs 1.11 fold enrichment (6-mer frequency, TF over GST control); to TGGCAG, 1.09 fold enrichment (6-mer frequency, TF over GST control); to GTCCTC, 1.22 fold enrichment (6-mer frequency, TF over GST control).
As for GACTAC, the binding signal was 1.19 fold enrichment (6-mer frequency, TF over GST control).
In the case of CCAACA, the binding signal is 1.11 fold enrichment (6-mer frequency, TF over GST control).
The same measure, in the same setting: to GTACAA belongs 1.08 fold enrichment (6-mer frequency, TF over GST control); to TGCACC, 1.16 fold enrichment (6-mer frequency, TF over GST control).
Same read-out and setting: to CCCCCG belongs 1.09 fold enrichment (6-mer frequency, TF over GST control).
Same read-out and setting: the value for CGACAC was 1.14 fold enrichment (6-mer frequency, TF over GST control); that for CTGTCC was 1.22 fold enrichment (6-mer frequency, TF over GST control).
On to GCACCC, for which the binding signal was 1.25 fold enrichment (6-mer frequency, TF over GST control).
As to GACATC, the binding signal was 1.4 fold enrichment (6-mer frequency, TF over GST control).
For CACATA, the binding signal was 1.14 fold enrichment (6-mer frequency, TF over GST control).
The same measure, in the same setting: to CGTACC belongs 1.15 fold enrichment (6-mer frequency, TF over GST control).
Still for that read-out and setting: the value for GCTTGG was 1.15 fold enrichment (6-mer frequency, TF over GST control).
Consider ACACAC, for which the binding signal is 1.13 fold enrichment (6-mer frequency, TF over GST control).
Same read-out and setting: the value for TGCGAC was 1.25 fold enrichment (6-mer frequency, TF over GST control).
The same measure, in the same setting: to CCGTCA belongs 1.3 fold enrichment (6-mer frequency, TF over GST control).

In a further experiment the target is T3, GABPA (Homo sapiens, UniProt Q06546 1-454).
T3 sequence: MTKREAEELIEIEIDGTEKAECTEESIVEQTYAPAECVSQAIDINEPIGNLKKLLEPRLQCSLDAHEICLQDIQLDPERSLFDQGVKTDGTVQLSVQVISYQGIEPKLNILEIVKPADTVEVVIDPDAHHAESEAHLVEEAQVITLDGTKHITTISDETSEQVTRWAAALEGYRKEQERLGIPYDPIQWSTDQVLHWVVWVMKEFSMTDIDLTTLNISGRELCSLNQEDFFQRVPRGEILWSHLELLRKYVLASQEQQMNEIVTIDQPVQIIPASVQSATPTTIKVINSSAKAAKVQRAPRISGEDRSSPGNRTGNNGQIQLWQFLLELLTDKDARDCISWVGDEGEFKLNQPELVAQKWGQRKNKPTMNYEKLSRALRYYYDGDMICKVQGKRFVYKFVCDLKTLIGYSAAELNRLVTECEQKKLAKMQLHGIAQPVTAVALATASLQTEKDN
Described as above. The following applies: protein: recombinant; tags: N-terminal GST; dsDNA, one strand shown. The procedure, abridged: as §1
Turning to CACCCT, the binding signal is 1.18 fold enrichment (6-mer frequency, TF over GST control).
Same read-out and setting: to TGCGGA belongs 1.2 fold enrichment (6-mer frequency, TF over GST control); to CTCACC, 1.32 fold enrichment (6-mer frequency, TF over GST control); to GCCACT, 1.16 fold enrichment (6-mer frequency, TF over GST control).
With TGTCAC, the binding signal is 1.22 fold enrichment (6-mer frequency, TF over GST control).
The same measure, in the same setting: to GCTACA belongs 1.22 fold enrichment (6-mer frequency, TF over GST control); to CCACAT, 1.12 fold enrichment (6-mer frequency, TF over GST control); to CACAAC, 1.3 fold enrichment (6-mer frequency, TF over GST control).
Same read-out and setting: the value for GGCCTC was 1.26 fold enrichment (6-mer frequency, TF over GST control); that for GCTACC was 1.25 fold enrichment (6-mer frequency, TF over GST control).
Same read-out and setting: to ACAACC belongs 1.21 fold enrichment (6-mer frequency, TF over GST control).
Regarding CAACAT, the binding signal is 1.22 fold enrichment (6-mer frequency, TF over GST control).
Same read-out and setting: to CAAACT belongs 1.21 fold enrichment (6-mer frequency, TF over GST control); to TGCATG, 1.13 fold enrichment (6-mer frequency, TF over GST control).
Same read-out and setting: the value for GTCCTT was 1.28 fold enrichment (6-mer frequency, TF over GST control).
On the same count and under the same terms, to GGATGC belongs 1.1 fold enrichment (6-mer frequency, TF over GST control).
Turning to AGCGAC, the binding signal is 1.09 fold enrichment (6-mer frequency, TF over GST control).
Still for that read-out and setting: the value for AACCGG was 1.33 fold enrichment (6-mer frequency, TF over GST control); that for ACCTGA was 1.03 fold enrichment (6-mer frequency, TF over GST control).
Still for that read-out and setting: the value for CCCGGC was 1.1 fold enrichment (6-mer frequency, TF over GST control).

For the origin of these results see publication PMC7862700, “An all-to-all approach to the identification of sequence-specific readers for epigenetic DNA modifications on cytosine”.
